Experimental data published in PubChem BioAssay AID778 (Sanford-Burnham Center for Chemical Genomics, 2007).
Among all 96,000 compounds or so, about 20,000 (21%) were called active. Only a sample is shown. Unmarked numbers belong to inactive results.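 Rule for the calls: active = CYP2C19 inhibition above a set limit at 5 µM in the primary screen (cut at about 50% in these data); inactive = the rest.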

The molecules below were run against Cytochrome P450 2C19 (Homo sapiens) (UniProt P33261) (assay: blockers of cytochrome P450 2C19 activity – biochemical, luminescence, ADME assay, primary screen (AID 778;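 note: plate controls were negative control wells for no effect and 2.5 mM tranylcypromine positive control for full effect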)). Details: CYP2C19 Supersomes, luciferin-H EGE luminescence, 30 min; at 5 µM; hits give high values.
Sequence of Cytochrome P450 2C19 (Homo sapiens) (P33261 whole entry, looked up): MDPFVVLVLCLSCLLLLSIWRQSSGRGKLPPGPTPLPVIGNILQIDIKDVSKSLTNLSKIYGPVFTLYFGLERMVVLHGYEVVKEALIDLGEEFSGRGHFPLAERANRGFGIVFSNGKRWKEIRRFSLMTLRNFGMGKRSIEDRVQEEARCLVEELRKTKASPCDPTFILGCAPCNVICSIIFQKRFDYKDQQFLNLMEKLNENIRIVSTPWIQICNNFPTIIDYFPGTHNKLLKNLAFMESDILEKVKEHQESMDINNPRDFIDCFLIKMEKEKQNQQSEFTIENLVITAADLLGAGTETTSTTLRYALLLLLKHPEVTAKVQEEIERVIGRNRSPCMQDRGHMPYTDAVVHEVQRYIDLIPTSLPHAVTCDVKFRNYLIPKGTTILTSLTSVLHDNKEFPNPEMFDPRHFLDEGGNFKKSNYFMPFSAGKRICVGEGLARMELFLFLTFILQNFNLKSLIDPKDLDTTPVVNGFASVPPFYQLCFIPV

| SMILES | inhibition |
| --- | --- |
| COc1ccc(CCn2c(-c3ccco3)nc3nc4ccccc4nc32)cc1OC | 16.7% |
| COc1cc(NS(=O)(=O)c2ccc(NC(C)=O)cc2)cc(OC)c1 | 98% (active) |
| Cn1c(SCC(=O)N2CCOCC2)nnc1-c1ccc(NC(=O)c2ccccc2F)cc1 | 2.8% |
| Cc1ccc(-n2c(C)cc(/C=C(\C#N)C(=O)NCC3CCCO3)c2C)cc1 (stereo not given) | 31.5% |
| CN(C)c1nc2n(c(=O)n1)CCO2 | -6% |
| COC(=O)c1nc(NC(=O)c2ccccc2)n[nH]1 | 1.9% |
| O=C(NCCCN1CCN(Cc2ccccc2)CC1)C1CCN(S(=O)(=O)N2CCCC2)CC1 | -1.9% |
| Cc1cc(=O)[nH]c(SCc2cc(Cl)ccc2OC(F)F)n1 | 29% |
| Cc1noc(C)c1S(=O)(=O)N(CC(=O)NCc1ccc(Cl)cc1)c1ccc2c(c1)OCO2 | 72.8% (active) |
| COc1ccc(S(=O)(=O)N2CCCC(C(=O)Nc3ccc(NC(=O)c4ccccn4)cc3)C2)cc1 (stereo not given) | 20.8% |
| COc1ccc(-c2nc(CCNC(=O)c3ccc(Br)o3)cs2)cc1 | 58.8% (active) |
| CCCNC(=O)CN(Cc1ccccc1F)S(=O)(=O)c1ccc(C)cc1 | 64.4% (active) |
| CCCN1C(=O)C(NC(C)=O)c2cc(OC)ccc21 (stereo not given) | -12.9% |
| Cc1c(C(=O)OC(C)C)sc(NC(=O)c2cccnc2)c1C#N | 1.5% |
| O=c1onc(-c2cccs2)n1Cc1ccccc1 | 79.9% (active) |
| Cc1cc(Br)ccc1NC(=O)C1CCCO1 (stereo not given) | 46.4% |
| CCCS(=O)(=O)N1CCCC(C(=O)NCCN2CCCCC2C)C1 (stereo not given) | -13.4% |
| CC(C)COC(=O)c1ccc(NC(=O)C2C3C=CC(C3)C2C(=O)O)cc1 (stereo not given) | 54.2% (active) |
| O=C(/C=C/c1ccc(Cl)cc1Cl)c1cccnc1 | 62.6% (active) |
| O=C(COc1ccc(Br)cc1F)NC1CCN(Cc2ccccc2)CC1 | 22.6% |
| CCc1cc2c(=O)c(-c3ccon3)c(N)oc2cc1OC | 1.3% |
| COc1ccc(-c2cc(C3CCN(c4ncccc4[N+](=O)[O-])CC3)[nH]n2)cc1 | 84.8% (active) |
| Cc1cccc(N2CC(C)Cn3c2nc2c3c(=O)n(CC(=O)OCc3ccccc3)c(=O)n2C)c1 (stereo not given) | 66.5% (active) |
| CC(NCCO)C(=O)C12CC3CC(CC(C3)C1)C2 (stereo not given) | -5.4% |
| c1ccc2c(c1)OCC(CNc1ncnc3nc[nH]c13)O2 (stereo not given) | 4% |

| SMILES | inhibition |
| --- | --- |
| CCCOc1cc(C)c(S(=O)(=O)n2nnc3ccccc32)cc1C | -9.4% |
| O=C(c1ccc(-n2cnnn2)cc1)N1CCN(C(c2ccccc2)c2ccccc2)CC1 | 71.6% (active) |
| Cc1nn(Cc2ccc(C(=O)N3N=C(C(F)F)CC3(O)C(F)F)cc2)c(C)c1[N+](=O)[O-] (stereo not given) | 10% |
| Cc1nc2ccc(S(=O)(=O)NC(C(=O)N3CCCCCC3)C(C)C)cc2s1 (stereo not given) | 21.2% |
| c1ccc(Nc2nc(-c3ccncc3)cs2)nc1 | 98.6% (active) |
| COc1ccc(N(CC(=O)NC2CCCCCCC2)S(=O)(=O)c2c(C)nn(C)c2C)cc1 | 42.8% |
| CN(C)c1ccc(NC(=O)c2ccncc2)c2ccccc12 | 90.3% (active) |
| COc1ccc(NC(=O)c2c(C)oc3c2CCCC3)cc1 | 24.5% |
| CCOC(=O)c1ccc(NC(=O)CS(=O)(=O)c2cn(CC)c3ccccc23)cc1 | 20.6% |
| CCCn1c(=NC(C)=O)c(C(=O)OCC)cc2c(=O)n3ccccc3nc21 | -6.3% |
| CC(=O)Nc1ccc(S(=O)(=O)Nc2nc3n(n2)C(c2ccccc2)CC(=O)N3)cc1 (stereo not given) | -6% |
| CCN1C(=O)/C(=C2/Sc3ccccc3N2CCCS(=O)(=O)O)SC1=S | 0% |
| COc1ccc(CC(=O)Nc2ccc3c(c2)CCC3)cc1S(=O)(=O)N1CCOCC1 | 54.5% (active) |
| Cc1[nH]n(-c2ccc([N+](=O)[O-])cc2)c(=O)c1C=NCCN1CCN(C(=O)c2ccccc2F)CC1 | 9.2% |
| C=CCN(C(=O)Nc1ccc2oc(C)nc2c1)c1ccccc1 | 14.7% |
| COc1cc2ccccc2cc1C(=O)Nc1ccc(S(=O)(=O)Nc2cc(C)on2)cc1 | -10.1% |
| Cc1cc(C(=O)Nc2ccccc2N2CCOCC2)c2ccccc2n1 | 29.8% |
| CCOC(=O)C1CCN(c2ncnc3c2oc2ccc(Br)cc23)CC1 | 43.1% |
| COc1ccc(OC)c(NC(=O)CN2CCN(C(=O)c3ccco3)CC2)c1 | 8.8% |
| CCCCNC(=O)CCn1c(=S)[nH]c2cc3c(cc2c1=O)OCO3 | 41.9% |
| Cn1c(=NC(=O)C2CC2)sc2cc(F)cc(F)c21 | 13.8% |
| Cc1cc(Nc2ccccc2)n(CCC#N)n1 | -5.9% |
| CCn1c(CNc2ccc(OC)cc2)nnc1SCC(=O)c1ccc(OC)cc1 | 33.9% |
| Cn1c(=O)[nH]c(=O)c2c1nc(CN(Cc1ccccc1)Cc1ccccc1)n2CCN1CCOCC1 | 14.9% |
| COCCNC(=O)C(c1ccc(C)o1)N(Cc1ccccc1)C(=O)Cn1nnc2ccccc21 (stereo not given) | 29.3% |

| SMILES | inhibition |
| --- | --- |
| O=C(COC(=O)CCC(=O)c1cccs1)NCc1ccco1 | 5.2% |
| CCC(=O)Nc1cccc(NC(=O)CSc2nnc(-c3ccc(NS(C)(=O)=O)cc3)n2C)c1 | 23.6% |
| CC1CN(C(=O)c2ccc3c(c2)OCO3)OC(c2ccccc2)O1 (stereo not given) | 74.6% (active) |
| Cc1c(C(=O)OCC(=O)N(CCC#N)c2ccccc2)oc2c1ccc1ccccc12 | 18.2% |
| O=C(/C(=N\O)n1cncn1)c1ccc(Br)cc1Br | 33.6% |
| COc1ccc(-c2nn(C)c(=O)c3ccccc23)cc1NC(=O)COc1ccccc1 | 25.6% |
| Cc1cccc(C(=O)NCCCN2CCCC2=O)c1 | 21.8% |
| Clc1cccc(N=C2NN=C(c3ccc4c(c3)OCCO4)CS2)c1 | 24.7% |
| O=C(c1cccs1)N1CCN(C(=O)N2CCOCC2)CC1 | 2.3% |
| Cn1c(=N)n(CC(O)c2ccccc2)c2ccccc21 (stereo not given) | -12.3% |
| Cc1ccc(S(=O)(=O)NCC(C)NS(C)(=O)=O)cc1 (stereo not given) | 16.9% |
| CCOC(=O)c1cc2c(n(-c3ccc(C)cc3)c1=O)CCCC2=O | 5.6% |
| Fc1cnc(N2CCOCC2)nc1NCc1ccccc1 | 46.1% |
| CCCN(CCC)CCNC(=O)c1cc2c(C)nc3ccccc3c2o1 | -9.3% |
| O=C1N=C(N2CCOCC2)S/C1=C\C=C/c1ccccc1 | 10.8% |
| COc1cc(OC)cc(-c2cc3nc(C4CCN(C(=O)OC(C)(C)C)CC4)cc(=O)n3[nH]2)c1 | 2.8% |
| COC(=O)Cc1nc2ccccc2[nH]1 | 3% |
| CC1(C)Cc2c(sc3nc4n(c(=N)c23)CCCCC4)CO1 | -6.4% |
| Cc1cc2c(=O)n(C)c(SCC(=O)c3cc4ccccc4o3)nc2s1 | 85.9% (active) |
| CC(C)Oc1ccc(C(=O)Nc2cc(=O)n(C)c(=O)n2C)cc1 | 12.2% |
| COc1ccc(N(CCC#N)S(=O)(=O)c2ccc(Cl)cc2)cc1 | 49.6% |
| CCOCCOCCC(C(=O)O)P(=O)(c1ccccc1)c1ccccc1 (stereo not given) | -2.4% |
| O=S(=O)(N1CCOCC1)N1CCN(c2ccccc2F)CC1 | 61.1% (active) |
| O=C1N=C2SCCN2/C1=C\c1c(Cl)cccc1Cl | 11.1% |
| c1ccc(Cc2nn3c(Cn4cnc5ccccc54)nnc3s2)cc1 | 39% |

| SMILES | inhibition |
| --- | --- |
| CC(C)CNC(=O)COC(=O)/C=C/c1ccccc1[N+](=O)[O-] | 2.4% |
| CCC(C)c1ccc(O)c(/C=N/O)c1 (stereo not given) | -21.8% |
| CCOC(=O)[C@H]1CCC[C@@H](NS(=O)(=O)c2ccc(NC(C)=O)cc2)C1 | 57.9% (active) |
| CCOC(=O)c1c(C(C#N)C#N)cc(C)nc1C | -4.1% |
| O=C(CN1CCN(c2ccccn2)CC1)NC1CCCCC1 | 6.6% |
| CC1=CC(=O)C=CC1(C)C(Cl)(Cl)Cl (stereo not given) | 9.4% |
| Cc1cc(C)c2nc(SCCC#N)nc(C)c2c1 | 53.5% (active) |
| Cc1ccc(N2C(=O)S/C(=C/c3cn(C)c4ccccc34)C2=O)cc1 | -7.8% |
| CC(C)OC(=O)CN1C(=O)c2ccccc2C1=O | 24% |
| Cc1cc(-c2ccccc2)nc(N2CCC(C(=O)NC34CC5CC(CC(C5)C3)C4)CC2)n1 | 8.2% |
| NS(=O)(=O)c1ccc(CCNC(=O)Nc2ccc(Cl)cc2)cc1 | 24.5% |
| CCOC(=O)C1CCCCN1Cc1ccc(OC)c(OC)c1OC (stereo not given) | 58.1% (active) |
| CC(=O)OCc1cc(=O)n(C)c(=O)n1C | 1.9% |
| CCC(C)NC(=O)C1CCC(=O)N1Cc1ccc(C)cc1 (stereo not given) | 28.1% |
| CCOC(=O)CC1C(=O)NCCN1C(=O)COc1ccc(Br)cc1C (stereo not given) | 15.5% |
| CC(C)C(c1nnnn1Cc1ccccc1)N1CCC(C(N)=O)CC1 (stereo not given) | 10% |
| O=C1CSC(c2cccc(F)c2)N1c1ccccc1F (stereo not given) | 32.9% |
| CCNC(=O)CN(c1ccc(C)cc1)S(=O)(=O)c1ccc(SC)cc1 | 75.6% (active) |
| COc1ccc2c(c1)OC(O)(C(F)(F)C(F)F)CC2=O (stereo not given) | 47.3% |
| O=C(c1ccc2c(c1)OCO2)N1CCNc2ccccc2C1 | 16.6% |
| Cc1ccc(C(=O)N2CCCC2)c(F)c1F | 9.6% |
| COc1ccc(N2CC(C)Cn3c2nc2c3c(=O)n(Cc3ccccc3F)c(=O)n2C)c(OC)c1 (stereo not given) | -10.2% |
| Cc1nn(C)c(Oc2ccc(Cl)cc2)c1C=O | 27.7% |
| COc1ccc(-c2noc(CN(C)S(=O)(=O)c3ccc(C)cc3)n2)cc1 | 40.2% |
| CC1(C)CC(O)C(CCC(O)c2ccccc2)C(C)(C)N1 (stereo not given) | -6.9% |
